# Test results published in PubChem BioAssay (NCATS).
# Records with an inconclusive call do not appear. A call without a number means that no potency is given here. The source made the active and inactive calls. Unless noted, the call rests on the fitted dose curve; in most records, active means well fitted curve in the direction sought with a large enough effect; inconclusive means small, poorly fitted or top-dose-only effect, or another doubt; inactive means no such curve, though single readings can be large; an effect the other way counts as inactive or inconclusive.
# Key:
# [1] = target: Cytochrome P450 3A4 (Homo sapiens) (UniProt P08684); assay: qHTS Assay for Activators of Cytochrome P450 3A4 (AID 885); further: nearly all actives have a fitted effect of over 65% in size
# Procedure, shortened: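 Luminescent readout of luciferin formed from 25 uM Luciferin-PPXE (KM level) by 20 nM CYP3A4 in 200 mM KPO4, with 60 min NADPH-driven reaction at room temperature after 10 min compound exposure. Ketoconazole (57 uM) defined 100% inhibition.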
# [2] = qHTS Assay for Lipid Storage Modulators (AID 1519; calls by dose curve); settings: Drosophila S3 cells, BODIPY lipid droplet/cell ratio, laser cytometry, cells loaded with oleic acid; for activity change, negative = inhibition: at 57.5 µM (top of the series)
# Procedure, shortened: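 Cells seeded at 5,000 per well were treated with compounds over a concentration series and loaded with oleic acid (400 uM, as added). Lipid droplet fluorescence (488 nm excitation, 500-530 nm channel) was read by laser-scanning cytometry and normalized to 20 uM Triacsin C.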
# [3] = target: Ubiquitin carboxyl-terminal hydrolase 1 (Homo sapiens) (UniProt O94782); assay: Inhibitors of USP1/UAF1: Pilot qHTS (AID 504865);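 further: rhodamine fluorescence freed from ubiquitin-rhodamine substrate followed over time; top concentration of the series differs between compounds; nearly all actives have a fitted effect of over 35% in size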
# Procedure, shortened: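 1nM USP1/UAF1 + cpd, 15 min RT; start w/ Ub-Rho 150nM final; kinetic FL 480/540 nm, 6 reads q60 s. Buffer 50mM HEPES pH 7.8, 0.5mM EDTA, 1mM TCEP, 0.01% Tween-20, 0.1 mg/ml BSA.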
# [4] = target: DNA dC->dU-editing enzyme APOBEC-3G (Homo sapiens) (UniProt Q9HC16); assay: qHTS for inhibitors of Vif-A3G interactions: Validation (AID 588379)
# Procedure, shortened: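 Yellow fluorescence (Ex 488, Em 500-530) of Vif-coexpressing HeLa A3G-eYFP cells, scanned by Acumen cytometer, reports blocked A3G degradation. Cells plated at 700/well overnight at 37 deg C before compound addition, then a further overnight compound incubation at 37 deg C.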
# [5] = target: Cytochrome P450 3A4 (Homo sapiens) (UniProt P08684); assay: qHTS Assay for Inhibitors and Substrates of Cytochrome P450 3A4 (AID 884); further: nearly all actives have a fitted effect of over 50% in size
# Procedure, shortened: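 Luminescent readout of luciferin produced by CYP3A4 (20 nM) dealkylation of Luciferin-PPXE, 25 uM (its KM). NADPH-driven reaction ran 60 min at RT after 10 min compound preincubation; data scaled to 57 uM ketoconazole as 100% inhibition.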
# [6] = Confirmation and Secondary Assay for Modulators of Hemoglobin Beta Chain Splicing at IVS2 654 locus (AID 910);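 further: per-well total GFP intensity by laser scanning cytometry after 2-day treatment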
# Procedure, shortened: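 HeLa cells stably carrying EGFP interrupted by mutant beta-globin IVS2-654 intron (CMV-driven) were treated with compound for 2 days at 37C; corrected splicing was scored as total peak GFP intensity per well (488 nm excitation, 500-520 nm emission).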
# [7] = Confirmation and Secondary Assay for Modulators of Hemoglobin Beta Chain Splicing at IVS2 705 locus (AID 930);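 further: HeLa cells stably expressing the EGFP-705 splicing reporter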
# Procedure, shortened: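 Restored EGFP fluorescence after 2-day compound exposure reports splicing correction in IVS2-705 EGFP reporter HeLa cells; positive control was 500 nM splice-blocking PNA oligo. Signal measured as well total peak GFP intensity (488 nm excitation).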
# [8] = measured here: cell count channel max response
# [9] = measured here: lipid channel max response
# Cytochrome P450 3A4 (Homo sapiens), sequence (P08684 whole entry, looked up): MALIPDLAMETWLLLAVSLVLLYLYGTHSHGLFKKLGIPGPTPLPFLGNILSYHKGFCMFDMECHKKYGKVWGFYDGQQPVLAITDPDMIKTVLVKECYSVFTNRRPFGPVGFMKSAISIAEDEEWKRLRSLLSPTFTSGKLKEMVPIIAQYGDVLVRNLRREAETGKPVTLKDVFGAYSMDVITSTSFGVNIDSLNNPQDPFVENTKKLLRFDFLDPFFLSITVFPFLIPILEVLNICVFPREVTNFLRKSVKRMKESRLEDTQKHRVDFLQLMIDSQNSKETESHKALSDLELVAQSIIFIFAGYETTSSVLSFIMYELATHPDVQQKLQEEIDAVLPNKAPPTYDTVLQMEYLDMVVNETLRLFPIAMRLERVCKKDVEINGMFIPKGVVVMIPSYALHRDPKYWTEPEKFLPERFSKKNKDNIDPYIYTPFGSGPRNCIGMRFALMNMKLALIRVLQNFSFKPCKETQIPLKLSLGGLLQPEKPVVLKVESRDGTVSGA
# Ubiquitin carboxyl-terminal hydrolase 1 (Homo sapiens), sequence (O94782 whole entry, looked up): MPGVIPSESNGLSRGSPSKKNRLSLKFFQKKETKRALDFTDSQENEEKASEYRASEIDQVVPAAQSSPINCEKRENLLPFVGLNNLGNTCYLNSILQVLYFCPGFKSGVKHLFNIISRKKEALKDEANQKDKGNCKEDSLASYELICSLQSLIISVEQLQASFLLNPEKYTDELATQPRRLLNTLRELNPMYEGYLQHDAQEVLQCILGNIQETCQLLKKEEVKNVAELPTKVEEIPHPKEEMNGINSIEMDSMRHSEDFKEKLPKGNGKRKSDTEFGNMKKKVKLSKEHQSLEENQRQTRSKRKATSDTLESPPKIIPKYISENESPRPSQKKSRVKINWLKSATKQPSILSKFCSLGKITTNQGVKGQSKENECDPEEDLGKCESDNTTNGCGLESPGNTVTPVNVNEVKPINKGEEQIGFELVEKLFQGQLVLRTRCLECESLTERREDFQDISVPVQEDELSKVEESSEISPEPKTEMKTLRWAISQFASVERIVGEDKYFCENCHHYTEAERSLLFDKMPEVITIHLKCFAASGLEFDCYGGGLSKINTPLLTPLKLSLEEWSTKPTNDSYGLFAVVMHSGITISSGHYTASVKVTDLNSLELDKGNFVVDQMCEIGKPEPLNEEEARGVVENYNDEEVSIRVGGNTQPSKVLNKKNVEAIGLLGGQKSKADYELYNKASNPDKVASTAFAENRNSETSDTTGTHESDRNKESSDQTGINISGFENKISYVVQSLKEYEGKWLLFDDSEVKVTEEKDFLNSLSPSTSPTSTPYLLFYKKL
# DNA dC->dU-editing enzyme APOBEC-3G (Homo sapiens), sequence (Q9HC16 whole entry, looked up): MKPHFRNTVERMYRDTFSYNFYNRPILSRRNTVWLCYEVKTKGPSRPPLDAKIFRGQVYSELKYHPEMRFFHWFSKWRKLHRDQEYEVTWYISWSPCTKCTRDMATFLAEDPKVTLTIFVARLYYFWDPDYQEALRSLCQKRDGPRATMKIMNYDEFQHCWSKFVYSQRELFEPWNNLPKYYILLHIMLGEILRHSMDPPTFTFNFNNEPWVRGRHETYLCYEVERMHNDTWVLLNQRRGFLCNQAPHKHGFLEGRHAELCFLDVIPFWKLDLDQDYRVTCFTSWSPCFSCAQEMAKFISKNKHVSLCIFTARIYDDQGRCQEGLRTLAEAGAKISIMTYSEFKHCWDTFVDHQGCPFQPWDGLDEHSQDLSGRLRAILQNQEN
SMILES,Potency [1],"activity change, negative = inhibition [2]","max response [2, 8] [%]","max response [2, 9] [%]",Potency [3],outcome [4],Potency [5],Potency [6],Potency [7]
C=C[C@H]1CN2CC[C@H]1C[C@H]2c1[nH]c2ccccc2c1CCO,inactive,2.01% (inactive),-5.69,-2.67,inactive,inactive,–,–,–
COC[C@]12CN(C=O)C3C4C(OC)C1[C@@]3(C1CC3(O)C(OC)C(O)C4(OC(C)=O)C1C3OC(=O)c1ccccc1)[C@@H](OC)CC2O (stereo partly drawn),–,-0.123% (inactive),-6.49,-7.99,inactive,–,inactive,inactive,inactive
Cc1cc(OC(=O)N2CCCCC2)c(C(C)C)cc1[N+](C)(C)C,–,8.28% (inactive),17.5,31.1,inactive,–,inactive,inactive,inactive
CC(=O)O.CC(=O)O.[Cd],–,4.11% (inactive),7.92,9.61,inactive,–,inactive,inactive,inactive
C[C@@]12CCC(=O)C[C@@H]1CC[C@@H]1[C@@H]2CC[C@]2(C)C(=O)CC[C@@H]12,–,6.14% (inactive),2.79,10.6,inactive,–,inactive,inactive,inactive
CCC(N)C(O)c1ccc(O)c(O)c1 (stereo not drawn),–,5.92% (inactive),7.01,16.7,inactive,–,inactive,inactive,inactive
N#C/C(=C\c1ccc(O)cc1)C(=O)O,inactive,4.55% (inactive),8.92,15.9,inactive,–,–,inactive,inactive
NNCc1ccccc1,inactive,14.8% (inactive),5.74,20.3,inactive,–,–,inactive,inactive
CC1(C)N([O-])[N+](=O)C1(C)Br (stereo not drawn),–,1.13% (inactive),-4.64,-5.74,inactive,–,inactive,inactive,inactive
CCC(C)C(=O)OC1C(O)C2C(CN3CC(C)CCC3[C@]2(C)O)C2C[C@]34O[C@@]5(O)C(OC(=O)C(C)(O)C(C)O)CCC3(C)C5C(OC(C)=O)C(OC(C)=O)C4[C@@]21O (stereo partly drawn),–,4.38% (inactive),24.4,35.3,inactive,–,inactive,inactive,inactive
NCC(=O)c1ccccc1,inactive,8.66% (inactive),23.8,35.4,inactive,–,–,inactive,inactive
O=C(O)CCC1NCC2CC1CN1CCCCC21 (stereo not drawn),–,2.61% (inactive),3.62,5.45,inactive,–,inactive,inactive,inactive
